Results filed as inconclusive are left out. Calls of active or inactive are those of the source. Calls come from the whole dose curve; as a rule, active = well fitted curve in the direction sought with a large enough effect; inconclusive = small, poorly fitted or top-dose-only effect, or another doubt; inactive = no such curve, though single readings can be large; an effect the other way counts as inactive or inconclusive.
Legend:
Hek293T = experiment: Primary qHTS to identify gynecologic anti-cancer compounds using libraries of approved drugs and bioactive compounds (AID 1345084); details: Gynecologic cancer cell panel viability, ATPlite luminescence, 48 h, control line for the selectivity index; series mostly up to 57.5 µM; note: nearly all actives have a fitted effect of over 55% in size
Procedure, shortened: (§1)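 Cells, 1,000 per well, were allowed to settle for 16 h at 37 C before compound addition. Five concentrations were tested for 48 h, and viability was read by ATPlite luminescence after 15 min at room temperature.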

JEG-3 = experiment: as above; details: Gynecologic cancer cell panel viability, ATPlite luminescence, 48 h; series mostly up to 57.5 µM
Procedure, shortened: as §1

OV90 = experiment: as above; details: Gynecologic cancer cell panel viability, ATPlite luminescence, 48 h; series mostly up to 57.5 µM
Procedure, shortened: as §1

PA-1 = experiment: as above; details: Gynecologic cancer cell panel viability, ATPlite luminescence, 48 h; series mostly up to 57.5 µM
Procedure, shortened: as §1

Tov112D = experiment: as above; details: Gynecologic cancer cell panel viability, ATPlite luminescence, 48 h; series mostly up to 57.5 µM
Procedure, shortened: as §1

[1] = Drug repurposing screens with cells derived from glioblastoma tumor samples (AID 1345199); details: GBM patient neurospheres viability, ATP luminescence, 48 h; note: nearly all actives have a fitted effect of over 40% in size
Procedure, shortened: (§2)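 Primary testing used CD133+ neurospheres from four GBM patients, seven concentrations, 48 h exposure and ATP-based viability; confirmation added three slower-growing patient lines.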

astro = experiment: as above; details: viability, ATP luminescence, 48 h; series mostly up to 45.9 µM
Procedure, shortened: as §2

Tov-21-G = experiment: Primary qHTS to identify gynecologic anti-cancer compounds using libraries of approved drugs and bioactive compounds (AID 1345084); details: Gynecologic cancer cell panel viability, ATPlite luminescence, 48 h; series mostly up to 57.5 µM; note: nearly all actives have a fitted effect of over 55% in size
Procedure, shortened: as §1

SKOV3 = experiment: as above; details: Gynecologic cancer cell panel viability, ATPlite luminescence, 48 h; series mostly up to 57.5 µM
Procedure, shortened: as §1

[2] = at 45.9 µM (top of the series), tumour line B
[3] = at 46.1 µM (top of the series), tumour line C
[4] = at 45.9 µM (top of the series), tumour line D
[5] = at 20 µM (top of the series), tumour line C
[6] = at 21.2 µM (top of the series), tumour line B
[7] = at 21.2 µM (top of the series), tumour line D
[8] = at 21.3 µM (top of the series), tumour line A
[9] = at 46 µM (top of the series), tumour line A
% is set by controls: 0 for no effect and ±100 for the full control effect; potency is the fitted concentration of half-maximal effect.

C[C@H]1[C@H]2CC[C@H]3[C@@H]4CC=C5C[C@@H](N(C)C)CC[C@]5(C)[C@H]4CC[C@]23CN1C
active: Potency (OV90) 15.8 µM
inactive: Potency (Hek293T) | Potency (JEG-3) | Potency (PA-1) | Potency (Tov112D) | activity, negative = cell killing [1, 2] 0.435% | activity, negative = cell killing [1, 3] -23.5% | Potency (astro)

CC(C)(C)NC[C@H](O)COc1nsnc1N1CCOCC1
inactive: Potency (Hek293T) | Potency (JEG-3) | Potency (OV90) | Potency (PA-1) | Potency (Tov-21-G) | Potency (Tov112D) | activity, negative = cell killing [1, 2] -9.83% | activity, negative = cell killing [1, 4] -20.5% | activity, negative = cell killing [1, 3] -12.6% | Potency (astro)

O=C1C(CCS(=O)c2ccccc2)C(=O)N(c2ccccc2)N1c1ccccc1 (stereo not drawn)
inactive: Potency (Hek293T) | Potency (JEG-3) | Potency (OV90) | Potency (PA-1) | Potency (Tov-21-G) | Potency (Tov112D) | activity, negative = cell killing [1, 5] 4.04% | activity, negative = cell killing [1, 6] 2.69% | activity, negative = cell killing [1, 7] 2.83% | activity, negative = cell killing [1, 8] -0.0177% | Potency (astro)

Nc1ccc(C(=O)NCC(=O)O)cc1
inactive: Potency (Hek293T) | Potency (JEG-3) | Potency (OV90) | Potency (PA-1) | Potency (Tov-21-G) | Potency (Tov112D) | activity, negative = cell killing [1, 6] -7.61% | activity, negative = cell killing [1, 7] -13.9% | activity, negative = cell killing [1, 8] -13.3% | Potency (astro)

CCCCNC(=O)NS(=O)(=O)c1ccc(N)cc1
inactive: Potency (Hek293T) | Potency (JEG-3) | Potency (OV90) | Potency (PA-1) | Potency (Tov-21-G) | Potency (Tov112D) | activity, negative = cell killing [1, 2] -8.59% | activity, negative = cell killing [1, 4] 11% | activity, negative = cell killing [1, 9] -6.54% | activity, negative = cell killing [1, 3] -25.7% | Potency (astro)

COc1ccccc1N1CCN(CCCCNC(=O)c2ccc(-c3ccc(C(C)=O)cc3)cc2)CC1
inactive: Potency (Hek293T) | Potency (JEG-3) | Potency (OV90) | Potency (PA-1) | Potency (Tov-21-G) | Potency (Tov112D)

CCCCN=C(N)N=C(N)N
inactive: Potency (Hek293T) | Potency (JEG-3) | Potency (OV90) | Potency (PA-1) | Potency (Tov-21-G) | Potency (Tov112D) | activity, negative = cell killing [1, 2] -13.5% | activity, negative = cell killing [1, 4] -11% | activity, negative = cell killing [1, 3] -8.24% | Potency (astro)

CNCCc1ccccn1
inactive: Potency (Hek293T) | Potency (JEG-3) | Potency (OV90) | Potency (PA-1) | Potency (Tov-21-G) | Potency (Tov112D) | activity, negative = cell killing [1, 5] -4.84% | activity, negative = cell killing [1, 6] -4.42% | activity, negative = cell killing [1, 7] -9.97% | Potency (astro)

O=C(c1ccc(F)cc1)C1CCN(CCn2c(=S)[nH]c3ccccc3c2=O)CC1
active: Potency ([1]; tumour line A) 12.6 µM | Potency ([1]; tumour line C) 20.6 µM
inactive: Potency (Hek293T) | Potency (JEG-3) | Potency (OV90) | Potency (SKOV3) | Potency (Tov-21-G) | Potency (Tov112D) | activity, negative = cell killing [1, 2] -29.1%

Cc1cc(C)cc(OCC2CNC(=O)O2)c1 (stereo not drawn)
inactive: Potency (Hek293T) | Potency (JEG-3) | Potency (OV90) | Potency (PA-1) | Potency (Tov-21-G) | Potency (Tov112D) | activity, negative = cell killing [1, 2] 0.397% | activity, negative = cell killing [1, 4] -17.2% | activity, negative = cell killing [1, 9] -25.9% | activity, negative = cell killing [1, 3] 3.04% | Potency (astro)

NS(=O)(=O)c1cc(C(=O)O)cc(N2CCCC2)c1Oc1ccccc1
inactive: Potency (Hek293T) | Potency (JEG-3) | Potency (OV90) | Potency (PA-1) | Potency (Tov-21-G) | Potency (Tov112D) | activity, negative = cell killing [1, 5] 0.209% | activity, negative = cell killing [1, 6] -9.72% | activity, negative = cell killing [1, 7] -3.36% | activity, negative = cell killing [1, 8] -12.4% | Potency (astro)

CCc1oc2ccccc2c1C(=O)c1cc(Br)c(O)c(Br)c1
active: Potency ([1]; tumour line D) 35.5 µM | Potency (astro) 28.2 µM
inactive: Potency (Hek293T) | Potency (JEG-3) | Potency (OV90) | Potency (PA-1) | Potency (Tov-21-G) | Potency (Tov112D) | activity, negative = cell killing [1, 9] -39.6% | activity, negative = cell killing [1, 3] -6.19%

Cc1ccc(S(=O)(=O)NC(=O)NC2CCCC2)cc1
inactive: Potency (Hek293T) | Potency (JEG-3) | Potency (OV90) | Potency (PA-1) | Potency (Tov-21-G) | Potency (Tov112D) | activity, negative = cell killing [1, 2] -10.4% | activity, negative = cell killing [1, 4] -9.83% | activity, negative = cell killing [1, 3] -7.67%

CCOC(=O)[C@@](C)(N)Cc1ccc(O)c(O)c1
inactive: Potency (Hek293T) | Potency (JEG-3) | Potency (OV90) | Potency (PA-1) | Potency (Tov-21-G) | Potency (Tov112D) | activity, negative = cell killing [1, 5] -6.91% | activity, negative = cell killing [1, 6] -8.87% | activity, negative = cell killing [1, 7] -6.68% | activity, negative = cell killing [1, 8] -12.3% | Potency (astro)

O=C(Nc1cccc(C2=NCCN2)c1)Nc1cccc(C2=NCCN2)c1
inactive: Potency (Hek293T) | Potency (JEG-3) | Potency (OV90) | Potency (PA-1) | Potency (Tov112D) | activity, negative = cell killing [1, 2] 7.96% | activity, negative = cell killing [1, 4] -22.5% | activity, negative = cell killing [1, 9] 2.01% | activity, negative = cell killing [1, 3] -6.35% | Potency (astro)

COc1ccc(C(Cl)=C(c2ccc(OC)cc2)c2ccc(OC)cc2)cc1
inactive: Potency (Hek293T) | Potency (JEG-3) | Potency (OV90) | Potency (PA-1) | Potency (Tov-21-G) | Potency (Tov112D) | activity, negative = cell killing [1, 2] -6.95% | activity, negative = cell killing [1, 3] 2.89% | Potency (astro)
active: Potency ([1]; tumour line A) 11.2 µM

O=C(O)C(Cc1cc(I)c(O)c(I)c1)c1ccccc1 (stereo not drawn)
inactive: Potency (Hek293T) | Potency (JEG-3) | Potency (OV90) | Potency (SKOV3) | Potency (Tov-21-G) | Potency (Tov112D) | activity, negative = cell killing [1, 2] 4.75% | activity, negative = cell killing [1, 4] -5.57% | activity, negative = cell killing [1, 9] -25.7% | activity, negative = cell killing [1, 3] -25.5%

CC[N+](C)(CC)CCOC(=O)C(O)(c1ccccc1)C1CCCCC1 (stereo not drawn)
inactive: Potency (Hek293T) | Potency (JEG-3) | Potency (OV90) | Potency (PA-1) | Potency (Tov-21-G) | Potency (Tov112D) | activity, negative = cell killing [1, 2] 4.51% | activity, negative = cell killing [1, 4] -27.2% | activity, negative = cell killing [1, 3] -9.68% | Potency (astro)

Cc1cccc(C)c1NC(=O)CN1CCCCCC1
inactive: Potency (Hek293T) | Potency (JEG-3) | Potency (OV90) | Potency (PA-1) | Potency (Tov-21-G) | Potency (Tov112D) | activity, negative = cell killing [1, 2] -3.5% | activity, negative = cell killing [1, 4] -16.9% | activity, negative = cell killing [1, 3] -16.8% | Potency (astro)
active: Potency ([1]; tumour line A) 35.5 µM

Reference: PubChem BioAssay (NCATS)
